Assay results as given in PubChem BioAssay AID1851 (National Center for Advancing Translational Sciences (NCATS), 2009).
Values joined by “and” are separate entries in the source; they are usually repeats but may differ in a detail not shown here. Identical values can stand only once. Out of some 16,000 compounds screened, about 2,600 (16%) were called active. Not shown: some 20% with an inconclusive outcome. Calls follow the shape of the dose curve; as a rule, active = well fitted curve in the direction sought with a large enough effect; inconclusive = small, poorly fitted or top-dose-only effect, or effect the other way; inactive = no such curve, though single readings can be large or run the other way. The list is a sample of the results. Some compounds were tested as several samples or in several runs, with calls that do not always agree.

Target: Cytochrome P450 2D6 (Homo sapiens) (UniProt P10635)
Sequence (P10635 whole entry, looked up): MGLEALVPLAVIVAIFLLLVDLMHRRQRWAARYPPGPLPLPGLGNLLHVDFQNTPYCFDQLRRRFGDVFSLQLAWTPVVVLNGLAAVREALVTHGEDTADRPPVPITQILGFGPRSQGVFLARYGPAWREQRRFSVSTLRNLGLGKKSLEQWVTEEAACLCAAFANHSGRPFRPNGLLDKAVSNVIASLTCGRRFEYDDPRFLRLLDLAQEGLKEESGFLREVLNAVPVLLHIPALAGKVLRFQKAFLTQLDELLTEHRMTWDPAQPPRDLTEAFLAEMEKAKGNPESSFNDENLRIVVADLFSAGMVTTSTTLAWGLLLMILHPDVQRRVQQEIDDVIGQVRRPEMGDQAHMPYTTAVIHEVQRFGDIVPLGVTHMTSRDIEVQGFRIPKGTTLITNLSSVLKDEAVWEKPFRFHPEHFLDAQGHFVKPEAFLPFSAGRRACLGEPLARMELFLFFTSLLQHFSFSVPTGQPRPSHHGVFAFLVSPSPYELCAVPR
Experiment: Cytochrome panel assay with activity outcomes
Conditions: recombinant CYP, pro-luciferin dealkylation, luminescence, p450-cyp2d6; series mostly up to 57.1 µM; activity, negative = inhibition: at the top concentration
% is scaled to controls: 0 for no effect and ±100 for the full control effect.

Compound	activity, negative = inhibition	AC50
CCCCCSc1nnc(C)c(=O)[nH]1	9.5% (inactive)	–
CN1CCN(CC(=O)N2c3ccccc3C(=O)Nc3cccnc32)CC1	–	inactive and 31.6 µM (active)
COCCn1c(=O)c(-c2cccc(F)c2)nc2cncnc21	-2.96% (inactive)	–
CCCCNc1nc(-c2ccccc2)c(C(=O)OCC)cc1C#N	-13.6% (inactive)	–
CCOC(=O)c1cc2sc(C)cc2n1CC(=O)N1CCN(C(=O)c2ccco2)CC1	-14.6% (inactive)	–
Cc1noc(C)c1C(=O)N1CCC2(CCCN(c3ccncc3)C2)CC1	2.43% (inactive)	–
Cc1ccc(OCC(=O)NNC(=O)c2cc3ccccc3o2)cc1	3.8% (inactive)	–
S=C(NCCSCc1c(Cl)cccc1Cl)Nc1ccccc1	–	4.47 µM (active)
COc1cccc(/C=N\NC(=O)C2C(=O)NCC2c2ccccc2)c1O (configuration not stated)	-4.87% (inactive)	–
CCCCSC(=S)N(C)C1CCS(=O)(=O)C1 (configuration not stated)	-20.3% (inactive)	–
CN1CCN(CCCNC(=O)c2ccc(CSCc3cccc(Cl)c3)o2)CC1	–	10 µM (active)
C#CCSc1nc(Cc2ccc(Cl)cc2)nc2ccccc12	-18.9% (inactive)	–
COc1ccc(CCNc2nc(-c3cccnc3)cs2)cc1OC	–	7.08 µM (active)
CN[C@H]1[C@@H](O[C@@H]2[C@H](O[C@@H]3[C@@H](O)[C@@H](O)[C@@H](N=C(N)N)[C@@H](O)[C@@H]3N=C(N)N)O[C@H](C)[C@@]2(O)C=O)O[C@@H](CO)[C@@H](O)[C@H]1O	1.07% [at 25.6 µM] (inactive)	–
CC1(C)S[C@@H]2[C@H](NC(=O)[C@@H](N)c3ccccc3)C(=O)N2[C@H]1C(=O)O[C@H]1OC(=O)c2ccccc21	0.075% [at 25.6 µM] (inactive)	–
C[C@](N)(COP(=O)(O)O)C(=O)O	2.61% (inactive)	–
CC1CCCC(C)N1C(=O)C1CC(c2ccc(F)cc2)=NO1 (configuration not stated)	-5.48% (inactive)	–
C[C@@]1(C(NC(=O)c2cccs2)c2ccc(-c3ccccc3)cc2)C[C@H]1C1CCCCC1 (some centres not stated)	7.48% (inactive)	–
Cc1nc(N/N=C/c2ccccc2)nc(N(C)c2ccccc2)c1[N+](=O)[O-]	4.53% (inactive)	–
CC(C)(C)c1nc(SCC(=O)Nc2ccc(N3CCOCC3)cc2)c2ccccc2n1	–	inactive
CCN1C(=O)C(O)(CC(=O)/C=C/C=C/c2ccccc2)c2ccccc21 (configuration not stated)	-17.9% (inactive)	–
CO[C@@H]1COC(=O)C/C=C\[C@H](C)COC(=O)[C@H](Cc2ccccc2)NC(=O)C/C=C\[C@H]1C	9.42% [at 11.4 µM] (inactive)	–
O=[N+]([O-])c1ccc(C2CCCC/C2=N\OCc2cccc(F)c2)c([N+](=O)[O-])c1 (configuration not stated)	-13.9% (inactive)	–
CN1CCN(c2ncc3ncc(=O)n(-c4ccccc4)c3n2)CC1	-5.52% (inactive)	–
OC[C@@H]1O[C@@H](n2cnc3c(SCc4ccccc4)ncnc32)[C@@H](O)[C@H]1O	-0.968% [at 11.4 µM] (inactive)	–
COc1ccc(N(CC(=O)NN=C2CCCC2)S(=O)(=O)c2ccccc2)cc1	-23.6% (inactive)	–

Compound	activity, negative = inhibition	AC50
COCCCNC(=O)CCC(=O)Nc1ccc2nc(N3CCOCC3)cc(C)c2c1	-4.97% (inactive)	–
Cc1ccc(-c2nnc(-c3ccc4ccccc4c3)o2)cc1	3.58% [at 11.4 µM] (inactive)	–
Cc1ccc2cn[nH]c2c1NC(=S)NC(=O)c1ccccc1	-0.296% (inactive)	–
COC(=O)C/C=C\[C@@H](C)[C@@H](/C=N\O[C@@H](C)c1cn([C@H]2COC[C@H]2O)nn1)OC	15.1% [at 11.4 µM] (inactive)	–
CN(C)Cc1ccc(O)c(CN(C)C)n1	2.9% [at 11.4 µM] (inactive)	–
C[C@@H](C(=O)Nc1ccc2ccccc2c1)[C@@H]1C[C@@]1(C)[C@@H](NC(=O)Oc1ccc(F)cc1)c1ccccc1	3.54% (inactive)	–
CC/C(=N/Nc1ccccc1)c1cnnc(SC)n1	-10.2% (inactive)	–
COc1cc(NC(=O)c2ccccc2)c(OC)cc1NC(=O)CN1CCN(c2ccccn2)CC1	-3.63% (inactive)	–
O=[N+]([O-])c1ccc(N/N=C\c2cccn2-c2ccccc2)nc1	–	4.47 µM (active)
Cc1scc2c1N(C(=O)CN1CCN(C)CC1)c1ccccc1NC2=O	–	inactive and 5.01 µM (active)
O=C(CCn1c(=S)[nH]c2ccccc2c1=O)NCCCN1CCOCC1	0.306% (inactive)	–
CC(=O)OCCNC(=O)c1cccnc1	3.52% (inactive)	–
COc1ccc(NS(=O)(=O)c2cc(-c3nnnn3C)ccc2OC)cc1	-18.8% (inactive)	–
CCOC(=O)c1c(C)[nH]c(C)c1C(=O)COC(=O)c1cccc(S(=O)(=O)N(CC)CC)c1	–	17.8 µM (active)
CCNc1ncc2nc(-c3ccc(F)cc3)c(=O)n(C)c2n1	0.213% (inactive)	–
CCOC(=O)c1cc(-c2ccccc2)sc1NC(=O)c1ccc(OC)cc1	-3.83% (inactive)	–
COc1ccc(C(F)(F)F)cc1N/C=C\c1nnnn1-c1ccccc1	-1.69% (inactive)	–
O=C(CSCc1cccc(Cl)c1)N/N=C/c1ccc(OCC(=O)N2CCCCC2)cc1	–	17.8 µM (active)
COCCNC(=O)COc1ccc(OCCNC[C@@H](O)COc2ccccc2)cc1	–	5.01 µM (active)
CC(C)(C)c1ccc(C(=O)NCc2ccc(Cl)cc2)cc1	23.5% (inactive)	–
CCCN(CCC)C[C@@H]1CCCCN1CCNC(=O)N1c2ccccc2C(=O)Nc2cccnc21	–	2.51 µM (active)
Cc1ccc(S(=O)(=O)NCc2ccccc2)cc1	0.206% (inactive)	–
CN1CCc2ccccc2[C@@H]1Cc1ccccc1NC(=O)c1sc2ccccc2c1Cl	–	0.0794 µM (active)
O=C(NCC1COc2ccccc2O1)C1C2C=CC3(CN(Cc4cccs4)C(=O)C13)O2 (configuration not stated)	–	14.1 µM (active)
Cc1ccc(NCCC(=O)c2ccc(Cl)c(Cl)c2)cc1	-27.8% (inactive)	–
O=c1c(-c2ccccc2)nc2cnc(Oc3cccc(Cl)c3)nc2n1C1CC1	-7.95% (inactive)	–
